Reference: PubChem BioAssay (NCI)
The panel holds about 79,000 compounds, 15% with a hit somewhere; the sample as a whole holds those more often. Values without a mark were called inactive. Activity calls are given as the source filed them. No stated cut-off is given here; in the data, active means growth inhibition above about 70%; inactive means the rest.

Experiments:
[1] = NCI Yeast Anticancer Drug Screen. Data for the rad52 strain (AID 147);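 further: 0% = growth of vehicle-treated control cultures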; settings: S. cerevisiae rad52 mutant growth inhibition, hits give high values
Outline: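 Measured: yeast growth inhibition. System: strain with a defined DNA damage repair alteration. Reference: vehicle-treated control cultures.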

[2] = NCI Yeast Anticancer Drug Screen. Data for the wt1 strain (AID 149);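 further: 0% = growth of vehicle-treated wt1 cultures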; settings: S. cerevisiae wt1 strain (SPY 50644) growth inhibition, hits give high values
Outline: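 Using yeast strain wt1, compound-induced growth inhibition was determined against vehicle-treated cultures.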

[3] = NCI Yeast Anticancer Drug Screen. Data for the rad50EPP+ strain (AID 151);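 further: 0% = growth of vehicle-treated control cultures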; settings: S. cerevisiae rad50 mutant strain, hits give high values
Outline: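 One strain with a rad50 alteration (rad50EPP+) was compound-treated, its growth then compared to that of vehicle controls.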

[4] = NCI Yeast Anticancer Drug Screen. Data for the mgt1 strain (AID 153); settings: S. cerevisiae mgt1 mutant growth inhibition, hits give high values
Outline: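 After exposure of the mgt1 yeast mutant to compound, growth was measured and reported as inhibition compared with vehicle controls.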

[5] = NCI Yeast Anticancer Drug Screen. Data for the rad50 strain (AID 155);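 further: 0% = growth of vehicle-only cultures of the same strain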; settings: S. cerevisiae rad50 strain growth inhibition, hits give high values
Outline: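 Relative growth inhibition (compound vs vehicle) was measured in yeast with a defined repair-gene alteration.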

[6] = NCI Yeast Anticancer Drug Screen. Data for the mec2-1 strain (AID 157); settings: S. cerevisiae mec2-1 strain, hits give high values
Outline: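 Test agents were screened against the mec2-1 yeast strain, with defined DNA repair or cell cycle alteration. Growth was scored as inhibition against vehicle-only controls.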

[7] = NCI Yeast Anticancer Drug Screen. Data for the sgs1 mgt1 strain (AID 161);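 further: 0% = growth of cultures given vehicle only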; settings: S. cerevisiae sgs1 mgt1 strain, hits give high values
Outline: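 Read-out: growth inhibition vs vehicle controls. Cells: mutant yeast strain deficient in DNA damage repair.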

[8] = NCI Yeast Anticancer Drug Screen. Data for the CLN2oe strain (AID 163);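 further: 0% = growth of vehicle-only control cultures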; settings: S. cerevisiae CLN2oe strain, hits give high values
Outline: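 Here, growth inhibition in a cell-cycle-altered yeast strain after compound exposure was quantified against vehicle control growth.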

[9] = NCI Yeast Anticancer Drug Screen. Data for the cln2 rad14 strain (AID 165);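 further: 0% = growth equal to vehicle treated cultures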; settings: S. cerevisiae cln2 rad14 strain, hits give high values
Outline: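 Growth of compound-exposed yeast (cln2 rad14 genotype) measured and expressed as inhibition relative to vehicle.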

[10] = NCI Yeast Anticancer Drug Screen. Data for the bub3 strain (AID 167); settings: S. cerevisiae bub3 mutant strain, hits give high values
Outline: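 Screening used yeast with an engineered genetic alteration affecting cell cycle control. Compound-exposed cultures were compared with vehicle cultures, and reduced growth was taken as inhibition.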

[11] = NCI Yeast Anticancer Drug Screen. Data for the wt2 strain (AID 169);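 further: 0% = growth of vehicle-treated yeast cultures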; settings: S. cerevisiae wt2 strain growth inhibition, hits give high values
Outline: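 Genetically defined yeast strains from a DNA-repair/cell-cycle panel were used. Compound-exposed yeast growth was measured, and the inhibition was calculated relative to vehicle treatment.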

[12] = NCI Yeast Anticancer Drug Screen. Data for the mlh1 strain (AID 171);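 further: 0% = growth of vehicle-treated control cultures of the same strain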; settings: S. cerevisiae mlh1 strain growth inhibition, hits give high values
Outline: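 Here the genetically defined yeast mutant is grown with each compound, and the extent to which its growth falls below that of vehicle-exposed cells is reported.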

[13] = NCI Yeast Anticancer Drug Screen. Data for the sgs1 strain (AID 173);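 further: 0% = growth of vehicle-only control cultures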; settings: S. cerevisiae sgs1 mutant, hits give high values
Outline: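 Relative growth inhibition, referenced to vehicle, was determined in a yeast strain with a defined alteration affecting DNA damage repair or cell cycle control after compound exposure.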

[14] = NCI Yeast Anticancer Drug Screen. Data for the mlh1 rad18 strain (AID 175); settings: S. cerevisiae mlh1 rad18 strain growth inhibition, hits give high values
Outline: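 In this whole-cell yeast screen, a strain with altered DNA damage repair is challenged with compound, and its growth is measured against matched vehicle-treated controls.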

[15] = NCI Yeast Anticancer Drug Screen. Data for the rad18 strain (AID 177); settings: S. cerevisiae rad18 mutant growth inhibition, hits give high values
Outline: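 Screen uses a yeast strain with a defined lesion in DNA damage repair; compound effect is read as loss of growth compared to untreated vehicle cultures.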

[16] = NCI Yeast Anticancer Drug Screen. Data for the rad14 strain (AID 159);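 further: 0% = growth of vehicle-treated control cultures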; settings: S. cerevisiae rad14 strain growth inhibition, hits give high values
Outline: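 Screen for anticancer potential: a yeast strain altered in DNA damage repair is grown with compound, and reduced growth is quantified against vehicle controls.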

[17] = at 5.0 µM (retest, dose inferred, filed as 0.5)
[18] = at 50.0 µM (retest, dose inferred, filed as 5.0)

O=C1c2ccccc2-c2n[nH]c3cccc1c23
growth inhibition ([1]; at 1.2 µM): -28% | growth inhibition ([1]; at 3.7 µM): 10% | growth inhibition ([1]; at 11.0 µM): 69% | growth inhibition ([1]; at 33.0 µM): 84% (active) | growth inhibition ([1]; at 100.0 µM): 78% (active) | growth inhibition ([2]; at 1.2 µM): -21% | growth inhibition ([2]; at 3.7 µM): -28% | growth inhibition ([2]; at 11.0 µM): -12% | growth inhibition ([2]; at 33.0 µM): 10% | growth inhibition ([2]; at 100.0 µM): 11% | growth inhibition ([3]; at 1.2 µM): 7% | growth inhibition ([3]; at 3.7 µM): 69% | growth inhibition ([3]; at 11.0 µM): 86% (active) | growth inhibition ([3]; at 33.0 µM): 88% (active) | growth inhibition ([3]; at 100.0 µM): 73% (active) | growth inhibition ([4]; at 1.2 µM): -40% | growth inhibition ([4]; at 3.7 µM): -32% | growth inhibition ([4]; at 11.0 µM): -10% | growth inhibition ([4]; at 33.0 µM): 27% | growth inhibition ([4]; at 100.0 µM): 32% | growth inhibition ([5]; at 1.2 µM): -21% | growth inhibition ([5]; at 3.7 µM): 29% | growth inhibition [5, 17]: 100% (active) | growth inhibition ([5]; at 11.0 µM): 67% | growth inhibition ([5]; at 33.0 µM): 79% (active) | growth inhibition [5, 18]: 99% (active) | growth inhibition ([5]; at 50.0 µM): 69.2% | growth inhibition ([5]; at 100.0 µM): 74% (active) | growth inhibition ([6]; at 1.2 µM): -67% | growth inhibition ([6]; at 3.7 µM): -38% | growth inhibition [6, 17]: 100% (active) | growth inhibition ([6]; at 11.0 µM): -5% | growth inhibition ([6]; at 33.0 µM): 26% | growth inhibition [6, 18]: 100% (active) | growth inhibition ([6]; at 50.0 µM): 54.3% | growth inhibition ([6]; at 100.0 µM): 46% | growth inhibition [7, 17]: -5% | growth inhibition [7, 18]: 86% (active) | growth inhibition ([7]; at 50.0 µM): 78.1% (active) | growth inhibition ([8]; at 1.2 µM): -52% | growth inhibition ([8]; at 3.7 µM): -21% | growth inhibition ([8]; at 11.0 µM): -26% | growth inhibition ([8]; at 33.0 µM): -6% | growth inhibition ([8]; at 100.0 µM): 1% | growth inhibition [9, 17]: 44% | growth inhibition [9, 18]: 87% (active) | growth inhibition ([9]; at 50.0 µM): 38.9% | growth inhibition ([10]; at 1.2 µM): -1% | growth inhibition ([10]; at 3.7 µM): -15% | growth inhibition [10, 17]: 0% | growth inhibition ([10]; at 11.0 µM): 22% | growth inhibition ([10]; at 33.0 µM): 46% | growth inhibition [10, 18]: 89% (active) | growth inhibition ([10]; at 50.0 µM): 65.6% | growth inhibition ([10]; at 100.0 µM): 53% | growth inhibition ([11]; at 1.2 µM): -20% | growth inhibition ([11]; at 3.7 µM): -20% | growth inhibition ([11]; at 11.0 µM): 2% | growth inhibition ([11]; at 33.0 µM): 41% | growth inhibition ([11]; at 100.0 µM): 36% | growth inhibition ([12]; at 1.2 µM): -42% | growth inhibition ([12]; at 3.7 µM): -38% | growth inhibition ([12]; at 11.0 µM): 9% | growth inhibition ([12]; at 33.0 µM): 39% | growth inhibition ([12]; at 100.0 µM): 58% | growth inhibition ([13]; at 1.2 µM): -39% | growth inhibition ([13]; at 3.7 µM): -16% | growth inhibition ([13]; at 11.0 µM): 3% | growth inhibition ([13]; at 33.0 µM): 35% | growth inhibition ([13]; at 100.0 µM): 27% | growth inhibition [14, 17]: 100% (active) | growth inhibition [14, 18]: 100% (active) | growth inhibition ([14]; at 50.0 µM): 81.1% (active) | growth inhibition ([15]; at 1.2 µM): -49% | growth inhibition ([15]; at 3.7 µM): -32% | growth inhibition ([15]; at 11.0 µM): -1% | growth inhibition ([15]; at 33.0 µM): 33% | growth inhibition ([15]; at 100.0 µM): 50%

O=[N+]([O-])c1cccc2nccc(NCCCO)c12
growth inhibition ([1]; at 1.2 µM): 18% | growth inhibition ([1]; at 3.7 µM): 2% | growth inhibition ([1]; at 11.0 µM): 11% | growth inhibition ([1]; at 33.0 µM): 40% | growth inhibition ([1]; at 100.0 µM): 70% (active) | growth inhibition ([2]; at 1.2 µM): 1% | growth inhibition ([2]; at 3.7 µM): 0% | growth inhibition ([2]; at 11.0 µM): 5% | growth inhibition ([2]; at 33.0 µM): 10% | growth inhibition ([2]; at 100.0 µM): 16% | growth inhibition ([3]; at 1.2 µM): 14% | growth inhibition ([3]; at 3.7 µM): 13% | growth inhibition ([3]; at 11.0 µM): 20% | growth inhibition ([3]; at 33.0 µM): 27% | growth inhibition ([3]; at 100.0 µM): 46% | growth inhibition ([5]; at 1.2 µM): -17% | growth inhibition ([5]; at 3.7 µM): 3% | growth inhibition [5, 17]: 32% | growth inhibition ([5]; at 11.0 µM): 11% | growth inhibition ([5]; at 33.0 µM): 40% | growth inhibition [5, 18]: 79% (active) | growth inhibition ([5]; at 50.0 µM): 46.3% | growth inhibition ([5]; at 100.0 µM): 70% (active) | growth inhibition ([6]; at 1.2 µM): -20% | growth inhibition ([6]; at 3.7 µM): -12% | growth inhibition [6, 17]: 13% | growth inhibition ([6]; at 11.0 µM): -3% | growth inhibition ([6]; at 33.0 µM): 23% | growth inhibition [6, 18]: 52% | growth inhibition ([6]; at 50.0 µM): 57.7% | growth inhibition ([6]; at 100.0 µM): 68% | growth inhibition ([16]; at 1.2 µM): -9% | growth inhibition ([16]; at 3.7 µM): 4% | growth inhibition ([16]; at 11.0 µM): 34% | growth inhibition ([16]; at 33.0 µM): 75% (active) | growth inhibition ([16]; at 100.0 µM): 91% (active) | growth inhibition [7, 17]: 51% | growth inhibition [7, 18]: 85% (active) | growth inhibition ([7]; at 50.0 µM): 73.8% (active) | growth inhibition ([8]; at 1.2 µM): 11% | growth inhibition ([8]; at 3.7 µM): 5% | growth inhibition ([8]; at 11.0 µM): 4% | growth inhibition ([8]; at 33.0 µM): 2% | growth inhibition ([8]; at 100.0 µM): 14% | growth inhibition [9, 17]: 15% | growth inhibition [9, 18]: 91% (active) | growth inhibition ([9]; at 50.0 µM): 57.9% | growth inhibition ([10]; at 1.2 µM): -12% | growth inhibition ([10]; at 3.7 µM): -13% | growth inhibition [10, 17]: 4% | growth inhibition ([10]; at 11.0 µM): -14% | growth inhibition ([10]; at 33.0 µM): -18% | growth inhibition [10, 18]: -43% | growth inhibition ([10]; at 50.0 µM): 10.1% | growth inhibition ([10]; at 100.0 µM): -9% | growth inhibition ([11]; at 1.2 µM): -27% | growth inhibition ([11]; at 3.7 µM): -26% | growth inhibition ([11]; at 11.0 µM): -19% | growth inhibition ([11]; at 33.0 µM): -22% | growth inhibition ([11]; at 100.0 µM): 6% | growth inhibition ([12]; at 1.2 µM): -26% | growth inhibition ([12]; at 3.7 µM): -7% | growth inhibition ([12]; at 11.0 µM): -3% | growth inhibition ([12]; at 33.0 µM): 5% | growth inhibition ([12]; at 100.0 µM): 30% | growth inhibition ([13]; at 1.2 µM): 8% | growth inhibition ([13]; at 3.7 µM): 38% | growth inhibition ([13]; at 11.0 µM): 62% | growth inhibition ([13]; at 33.0 µM): 79% (active) | growth inhibition ([13]; at 100.0 µM): 86% (active) | growth inhibition [14, 17]: 24% | growth inhibition [14, 18]: 91% (active) | growth inhibition ([14]; at 50.0 µM): 32.9% | growth inhibition ([15]; at 1.2 µM): 46% | growth inhibition ([15]; at 3.7 µM): 79% (active) | growth inhibition ([15]; at 11.0 µM): 88% (active) | growth inhibition ([15]; at 33.0 µM): 93% (active) | growth inhibition ([15]; at 100.0 µM): 94% (active)
